Laboratory results as given in PubChem BioAssay AID1159580 (chemical genetic matrix, 2015).
“And” between values parts separate entries of the source, which are not always exact repeats. Identical values can stand only once. The campaign covered roughly 5,500 compounds. About 2,000 (36%) were called active. Not shown: some 18% with an inconclusive outcome. Cut-off read from the data, not from the text of the source: active = normalized growth mostly below about 0.91 (no sharp cut-off); inconclusive = no clear call, values can overlap the other calls; inactive = mostly above about 0.92. The list shows a part of the results.

Assay: chemical genetic growth profiling, strain panel (AID 1159580);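 note: tested at 20 µM; growth read once vehicle control cultures reached saturation at 30 °C; 1 = growth at the plate median or of vehicle wells; lower values mean less growth of the strain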
Details: S. cerevisiae deletion strains, growth OD

Measured: normalized growth

C[C@H]1OC(O[C@H]2[C@@H](O)CC(O[C@H]3[C@@H](O)C[C@H](O[C@H]4CC[C@]5(C)C6CC[C@]7(C)[C@@H](C8=CC(=O)OC8)[C@@H](O)C[C@]7(O)[C@@H]6CC[C@@H]5C4)O[C@@H]3C)O[C@@H]2C)C[C@H](O)C1O (some centres not stated)
inactive: locus YBR021W, strain FUR4, active compounds read low 0.986 | locus YBR229C, strain ROT2, active compounds read low 1.01 | locus YCL029C, strain bik1, active compounds read low 0.989 | locus YDL035C, strain GPR1, active compounds read low 0.992 | locus YDL074C, strain BRE1, active compounds read low 1.01 | locus YDL101C, strain DUN1, active compounds read low 1 | locus YDL134C, strain PPH21, active compounds read low 1.01 | locus YDL185W, strain tfp1, active compounds read low 0.981 | locus YDL192W, strain arf1, active compounds read low 0.988 | locus YDR101C, strain arx1, active compounds read low 0.991 | locus YDR150W, strain NUM1, active compounds read low 1.02 | locus YDR162C, strain NBP2, active compounds read low 1 | locus YDR318W, strain mcm21, active compounds read low 1.01 | locus YDR388W, active compounds read low 0.999 | locus YDR502C, strain sam2, active compounds read low 0.987 | locus YEL061C, strain CIN8, active compounds read low 0.999 | locus YER110C, active compounds read low 0.986 | locus YER155C, strain BEM2, active compounds read low 0.985 | locus YER167W, strain BCK2, active compounds read low 0.99 | locus YGL078C, strain dbp3, active compounds read low 0.981 | locus YGL086W, strain mad1, active compounds read low 0.965 | locus YGL248W, strain PDE1, active compounds read low 1.01 | locus YGR135W, strain pre9, active compounds read low 1.01 | locus YGR229C, strain SMI1, active compounds read low 0.998 | locus YGR252W, strain gcn5, active compounds read low 1.02 | locus YHR030C, strain SLT2, active compounds read low 1 and 1.03 | locus YHR079C, strain IRE1 (second series), active compounds read low 0.998 | locus YHR079C, strain IRE1, active compounds read low 1.03 | locus YHR094C, strain hxt1, active compounds read low 0.989 | locus YHR129C, strain ARP1, active compounds read low 0.999 | locus YHR200W, strain rpn10, active compounds read low 1 | locus YIL066C, strain RNR3, active compounds read low 1 | locus YIL073C, strain SPO22, active compounds read low 1.01 | locus YIL125W, strain kgd1, active compounds read low 0.981 | locus YIR030C, strain dcg1, active compounds read low 0.989 | locus YJL095W, strain BCK1, active compounds read low 1.01 and 1 | locus YJL134W, strain LCB3, active compounds read low 1 | locus YJL168C, strain set2, active compounds read low 0.996 | locus YJL187C, strain SWE1 (second series), active compounds read low 1.02 | locus YJR043C, strain POL32, active compounds read low 1.01 | locus YJR066W, strain TOR1, active compounds read low 0.965 | locus YKL009W, strain mrt4, active compounds read low 0.927 | locus YKL068W, active compounds read low 0.994 | locus YKL085W, strain MDH1 (second series), active compounds read low 0.988 | locus YKL085W, strain MDH1, active compounds read low 0.988 | locus YKR001C, strain vps1, active compounds read low 0.986 | locus YLR039C, strain RIC1, active compounds read low 1.06 | locus YLR058C, strain SHM2, active compounds read low 1 | locus YLR102C, strain apc9, active compounds read low 0.99 | locus YLR113W, strain HOG1, active compounds read low 0.975 | locus YLR262C, strain YPT6, active compounds read low 1.04 | locus YLR268W, strain sec22, active compounds read low 0.99 | locus YLR330W, strain CHS5, active compounds read low 0.994 | locus YLR342W, strain FKS1 (second series), active compounds read low 1.02 | locus YLR371W, strain rom2, active compounds read low 0.989 | locus YLR418C, strain cdc73, active compounds read low 0.998 | locus YML016C, strain PPZ1, active compounds read low 1.01 | locus YML032C, strain rad52, active compounds read low 1.01 | locus YML124C, strain tub3, active compounds read low 1 | locus YMR078C, strain ctf18, active compounds read low 1 | locus YMR223W, strain ubp8, active compounds read low 1.01 | locus YMR263W, strain SAP30, active compounds read low 1.01 | locus YMR307W, strain GAS1, active compounds read low 1.05 | locus YNL067W, strain RPL9B, active compounds read low 1.01 | locus YNL183C, strain NPR1, active compounds read low 0.989 | locus YNL233W, strain BNI4, active compounds read low 0.995 | locus YNL250W, strain rad50, active compounds read low 0.983 | locus YNL271C, strain bni1, active compounds read low 0.99 | locus YNL298W, strain CLA4, active compounds read low 0.989 | locus YNL307C, strain MCK1, active compounds read low 0.993 | locus YNL322C, strain KRE1, active compounds read low 1.01 | locus YNR052C, strain pop2, active compounds read low 0.999 | locus YOL012C, strain htz1 1.48 | locus YOL147C, strain pex11, active compounds read low 0.984 | locus YOR061W, strain CKA2, active compounds read low 1.01 | locus YOR069W, strain VPS5, active compounds read low 0.995 | locus YOR136W, strain idh2, active compounds read low 0.98 | locus YOR144C, strain elg1, active compounds read low 0.995 | locus YOR184W, strain ser1, active compounds read low 0.983 | locus YOR231W, strain MKK1, active compounds read low 0.995 | locus YOR316C, strain cot1, active compounds read low 0.994 | locus YPL256C, strain CLN2, active compounds read low 1.03 | locus YPR119W, strain clb2, active compounds read low 0.996 | locus YPR141C, strain kar3, active compounds read low 0.99 | locus YPR163C, strain tif3, active compounds read low 0.995 | locus YPR167C, strain met16, active compounds read low 0.994 | strain wtn01, active compounds read low 0.98
